Source: PubChem BioAssay (National Center for Advancing Translational Sciences (NCATS))
Shown are actives, neighbours in structure and some others; about 13% of the full set was active somewhere.
Pf growth 96h: Primary qHTS for delayed death inhibitors of the malarial parasite plastid, 96 hour incubation; AID 504834, 2011; Potency, µM (top dose mostly 28.7 µM), for inactives: at the top dose activity change, negative = inhibition, most hits filed as inhibitors; 6.9% of 320,000 active; P. falciparum luciferase reporter growth, 96 h; further: potency means the concentration at half of the fitted maximal effect
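Readout is luminescence from an integrated firefly luciferase in P. falciparum. Red cells, 2% hematocrit and 0.05% parasitemia final, were cultured with compound through two parasite generations (96 hours) at 37 C, 5% CO2.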
HCMV antiviral: qHTS Assay for inhibitors of the human cytomegalovirus (HCMV); activity change, negative = inhibition, % at 57.5 µM; AID 1259415, 2018; HFF cells, HCMV-luciferase reporter, 72 h; stronger effect = lower value; 4.5% of 410,000 active; in the data active means activity change below about -60%; inconclusive means no clear call, values can overlap the other calls; inactive means above about -39%
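Screen run at 2 compound doses on HFFs infected with reporter HCMV, MOI 1 PFU/cell. Luciferase activity from cell lysates at 72 h post infection gave inhibition relative to buffer-only and Salinomycin wells.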
Pf growth 48h: Primary qHTS for delayed death inhibitors of the malarial parasite plastid, 48 hour incubation | P. falciparum luciferase growth in erythrocytes, 48 h | Potency, µM (top dose mostly 28.7 µM), for the others: at the top dose activity change, negative = inhibition, actives largely listed as inhibitors | 5.9% of 310,000 active | AID 504832, 2011; further: potency means the concentration at half of the fitted maximal effect
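Erythrocytes infected with P. falciparum carrying an integrated firefly luciferase reporter (2% hematocrit, 0.1% parasitemia final) were exposed to compounds in RPMI 1640 with 0.5% Albumax at 37 C, 5% CO2. Growth inhibition was scored as reduced luminescence.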
HCV inh: qHTS Assay for Inhibitors of Hepatitis C Virus (HCV). 3.4% of 340,000 active. AID 651820, 2012. Potency, µM (series often up to 41.8 µM), inactives show at the highest dose activity change, negative = inhibition, hits mostly inhibitors. Huh7.5.1 HCVcc-Cre infection, luciferase reporter, 44 h; further: potency means the concentration at half of the fitted maximal effect
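Antiviral activity was scored by luciferase reporter output from cells infected with HCVcc-Cre (~0.5 moi) in presence of compound, 44 h infection period, cells seeded 1,000/well 4 h prior.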
Active calls of the source: *; ? = inconclusive; / = no result given; [ ] = another dose, or the depositor's remark. Unless noted, the call rests on the fitted dose curve; in most records, active means well fitted inhibition curve with a large enough effect; inconclusive means small, poorly fitted or top-dose-only effect, or another doubt; inactive means no such curve, though single readings can be large or run the other way. On the % scale 0 is the no-effect control and ±100 the full control effect.

SMILES	Pf growth 96h	HCMV antiviral	Pf growth 48h	HCV inh
Cc1ccc(C)c(NC(=O)c2cnc(N3CCCC3)nc2C)c1	/	-14	/	/
CC(=O)C1=C(O)C(=O)N(Cc2ccccc2)C1c1ccc([N+](=O)[O-])cc1 (centres undefined)	5%	-38	3%	/
CC(C)CNC(=O)c1c(-c2ccccc2)c(-c2ccccc2)nn(C)c1=O	/	-16	/	/
C=C(C(=O)c1ccccc1)C(C)CC(=O)c1ccccc1 (centres undefined)	6%	-82*	-5%	?
C[C@H](NC(=O)c1cccc2ccccc12)C(O)c1nc2ccccc2[nH]1 (some centres undefined)	/	-9	/	/
CCCCC(CC)C(=O)Nc1ncc([N+](=O)[O-])s1 (centres undefined)	6%	-74*	15%	?
C=CCOc1ccc(CNc2ccc3[nH]c(=O)[nH]c3c2)cc1OC	-109%	11	-3%	-14%
CC(C)CNc1cc(N2CCCC2)ccc1[N+](=O)[O-]	103%	-38	17%	4µM*
COc1cccc2c(=O)c(SC(F)(F)C(F)C(F)(F)F)c(C)[nH]c12 (centres undefined)	3.7µM*	6	6.6µM*	?
Cc1ccc(NC(=O)CSc2nc3ccccc3c3nc(CCc4c(C)n[nH]c4C)nn23)c(C)c1	/	-15	/	/
Cc1ccc(C2(C)NC(=O)N(CC(=O)Nc3cc(S(=O)(=O)N4CCOCC4)ccc3C)C2=O)cc1 (centres undefined)	?	-101*	-14%	7%
CCOc1ccc(NC(=O)c2cn3c4c(ccc(Cl)c4c2=O)OC(C)C3)cc1 (centres undefined)	/	7	/	/
COc1ccc(CCC(=O)NC(C)C)cc1	131%	-86*	?	-1%
COc1ccc2c(c1)CC(C(=O)NCCN1CCN(c3cccc(C)c3C)CC1)CO2 (centres undefined)	/	-6	/	/
COc1ccc(CC(=O)Nc2cc3oc4ccccc4c3cc2OC)cc1	10µM*	63	46%	4.5µM*
O=C(c1ccc(OC2CCN(Cc3ccccc3C(F)(F)F)CC2)cc1)N1CCCCC1	3.3µM*	7	?	?
CSCCC(NC(=O)c1ccccc1Cl)C(=O)Nc1cccc(S(=O)(=O)N2CCCC2)c1 (centres undefined)	?	-19	12µM*	2%
O=C(Nc1ccc(C(=O)O)cc1)/C(=C\c1ccco1)NC(=O)c1ccccc1	9.3µM*	8	-8%	0%
CCC(C)NCCOCCOc1ccccc1-c1ccccc1 (centres undefined)	?	-23	?	13µM*
Cc1cccc(NC(=O)c2ccc(-n3cnc4cccnc43)cc2)c1C	/	-9	/	/
CCc1ccc(/C=C2\SC(=S)N(CCCC(=O)Nc3ccc(C(=O)O)cc3)C2=O)cc1	?	-93*	?	32%
N#Cc1ccc(-c2cn(-c3ccccc3)c3[n+]2CCCS3)cc1	?	-5	?	0%
[O-][n+]1cccc2cccc(O)c21	/	-13	/	5%
CCOc1ccc(-c2nnc3n2N=C(c2ccc(OC)cc2)CS3)cc1	2%	19	?	-16%
CN(Cc1ccccc1)C(=O)CN1C(=O)NC2(CCCCCCC2)C1=O	?	-6	9.3µM*	-5%
SMILES	Pf growth 96h	HCMV antiviral	Pf growth 48h	HCV inh
O=c1nc(N/N=C/c2ccccn2)cn[nH]1	-6%[1.15 µM]	80	1µM*	?
COc1cc(NC(=O)c2cnc(N)o2)cc(C(=O)Nc2cccc(C(F)(F)F)c2)c1	13µM*	?	10µM*	?
CCN1CCN(Cc2ccc(NC(=O)c3cc(NC(=O)c4cncc(-c5ccc(C#N)cc5)c4)cc(OC)c3)cc2C(F)(F)F)CC1	0.1µM*	-99*	0.47µM*	-13%[8.37 µM]
COc1ccc(C(=O)Nc2ccc(-c3cn4ccsc4n3)cc2)cc1S(=O)(=O)N1CCOCC1	0.33µM*	-39	?	-18%
COc1ccccc1C1(CC(=O)Nc2nccs2)CCOC(C(C)C)C1 (centres undefined)	13µM*	-21	?	?
COc1ccc2c(c1)C(=NO)c1cc(OC)ccc1-2	/	?	15%	8.9µM*
COc1ccc(S(=O)(=O)N(CC(=O)Nc2cc(C)cc(C)c2)c2ccc(Cl)cc2)cc1	/	-32	/	/
C=C(C)CN(CC)c1nc(N)c(C#N)c(CC#N)c1C#N	?	-7	?	-3%
N#Cc1cc([N+](=O)[O-])ccc1N1CCN(c2ccccc2O)CC1	-57%	-37	-23%	?
CCn1c(O)c(/C(C)=N/N2CCCCC2c2cccnc2)c(=O)[nH]c1=S (centres undefined)	13µM*	5	?	18%
COc1ccc(Cl)cc1NC(=O)Cc1coc2c(C)c(C)ccc12	/	-10	/	/
Brc1cc(-c2ccccc2)nc(-c2ccccc2)n1	/	25	/	11µM*
CCN1CCN(c2cc(C(C)C)nc3c(-c4ccccc4)c(C)nn23)CC1	15µM*	-93*	?	-89%
Cc1ccc(C)c(N2CCN(S(=O)(=O)c3cc(-c4cc(C)no4)ccc3C)CC2)c1	/	0	/	/
Cc1cc(C)nc(N/N=C/c2ccccc2Cl)n1	96%	53	124%	-2%
FC(F)(F)c1ccc(NC(=S)NC2CCCCC2)cc1	?	-40	?	?
Cc1nc2ccccc2c2oc(C(=O)Nc3ccc4c(c3)OCCO4)cc12	?	-31	/	13µM*
CC(=O)c1ccc(S(=O)(=O)N(C)CCCC(=O)N2CCN(c3ncccn3)CC2)cc1	12µM*	0	?	-1%
Cc1ccc(CCNC(=O)CN2C(=O)COc3ccc(S(=O)(=O)N4CCCCCC4)cc32)cc1	/	1	/	/
COC(=O)c1c(NC(=O)c2cccnc2)sc(C)c1C	-79%	/	/	10µM*
COc1ccc(OC)c(S(=O)(=O)N2CCN(Cc3nc4ccc(C)cc4o3)CC2)c1	/	-17	/	/
Cc1ccn2c(NC(=O)c3cccs3)c(-c3ccccc3)nc2c1	?	70	5%	16%
Cc1nc2cc(C(=O)NCCC3=CCCCC3)ccc2n1-c1ccc(Br)cc1	/	-17	/	/
Cc1cccc(N2CCN(C(=S)Nc3ccc4nc(N5CCN(C)CC5)cc(C)c4c3)CC2)c1C	?	0	12µM*	?
CC(=O)Oc1cc2cccc(OC(C)=O)c(=O)c2c(OC(C)=O)c1OC(C)=O	15µM*	/	?	2%
COc1ccc(S(=O)(=O)n2ccc(C)n2)cc1C	/	9	7%	-1%
COc1ccc(C2(CNC(=O)c3ccc(OC)c([N+](=O)[O-])c3)CCOCC2)cc1OC	2.3µM*	10	-8%	2%
C[C@H](CCC(=O)O)[C@H]1CC[C@@H]2[C@H]3[C@@H](C[C@@H](O)[C@]21C)[C@]1(C)CC[C@H](O)C[C@@H]1C[C@@H]3O	-17%	/	-13%	/
